Measurements published in the supplement of paper PMC10849652.
About 8,800 targets were measured; listed, in parts, are those with a hit and a random draw of the rest. About 0.5% of all pairs of compound and target were hits. Values without a mark were called inactive.

Columns and labels:
Experiment in all cases: log2 fold change, soluble protein after heating vs DMSO (PISA); higher = thermal stabilisation; K562 lysate, 10 uM; active = over 0.2 and 3.5 SD of the protein, either way, in both replicates (recomputed)
[1] = compound: C1=CC=C(C=C1)[C@H](COC2=CC3=C(C=C2)NC(=O)N3)NC(=O)C4=CC=CN(C4=O)CC5=CC(=C(C=C5)F)F
Method in brief: (§1)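 A 30 min treatment with 10 μM compound was applied to crude K562 extract at 1 mg/mL protein in PBS pH 7.4 with 1 mM MgCl2. Heating for 3 min spanned 48°C-58°C, after which aliquots were pooled, adjusted to 0.5% NP-40 at 4°C and spun at 21,000xg for 90 min. TMTpro 16plex LC-MS/MS of the supernatant, with channel sums equalised, gave values recorded as log-two fold change in thermal stability against solvent controls, from duplicates.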

[2] = compound: CC1=C(SC2=C1C(=N[C@H](C3=NN=C(N32)C)CC(=O)N)C4=CC=C(C=C4)Cl)C
Method in brief: as §1

[3] = compound: CC1=C2C(=CC=C1)N=C(N(C2=O)C3=CC=CC=C3C)CN4C=NC5=C(N=CN=C54)N
Method in brief: as §1

[4] = compound: Cc1sc2c(c1C)C(c1ccc(Cl)cc1)=N[C@@H](CC(=O)OC(C)(C)C)c1nnc(C)n1-2
Method in brief: as §1

[5] = compound: c1ccc([C@@H]2C[C@H]2NC2CCNCC2)cc1
Method in brief: as §1

Sequence of UniProt P28288 (P28288 whole entry, looked up): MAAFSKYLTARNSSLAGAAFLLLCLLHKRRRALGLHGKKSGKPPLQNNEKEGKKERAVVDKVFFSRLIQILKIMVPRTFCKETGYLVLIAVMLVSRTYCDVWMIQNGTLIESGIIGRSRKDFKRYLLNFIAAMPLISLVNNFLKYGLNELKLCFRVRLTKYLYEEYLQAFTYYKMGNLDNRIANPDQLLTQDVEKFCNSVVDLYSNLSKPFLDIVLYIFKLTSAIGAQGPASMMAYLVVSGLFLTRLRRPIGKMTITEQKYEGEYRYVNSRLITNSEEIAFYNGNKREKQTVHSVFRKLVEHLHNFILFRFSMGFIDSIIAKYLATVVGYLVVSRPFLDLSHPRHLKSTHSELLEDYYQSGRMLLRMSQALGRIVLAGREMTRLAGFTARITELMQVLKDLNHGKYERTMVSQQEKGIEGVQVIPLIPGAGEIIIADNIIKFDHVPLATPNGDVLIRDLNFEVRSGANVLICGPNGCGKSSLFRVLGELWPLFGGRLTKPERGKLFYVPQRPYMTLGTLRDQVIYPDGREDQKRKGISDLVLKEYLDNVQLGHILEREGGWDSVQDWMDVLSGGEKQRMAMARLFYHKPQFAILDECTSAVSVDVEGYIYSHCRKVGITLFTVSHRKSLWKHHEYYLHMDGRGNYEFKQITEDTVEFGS
Sequence of UniProt P16219 (P16219 whole entry, looked up): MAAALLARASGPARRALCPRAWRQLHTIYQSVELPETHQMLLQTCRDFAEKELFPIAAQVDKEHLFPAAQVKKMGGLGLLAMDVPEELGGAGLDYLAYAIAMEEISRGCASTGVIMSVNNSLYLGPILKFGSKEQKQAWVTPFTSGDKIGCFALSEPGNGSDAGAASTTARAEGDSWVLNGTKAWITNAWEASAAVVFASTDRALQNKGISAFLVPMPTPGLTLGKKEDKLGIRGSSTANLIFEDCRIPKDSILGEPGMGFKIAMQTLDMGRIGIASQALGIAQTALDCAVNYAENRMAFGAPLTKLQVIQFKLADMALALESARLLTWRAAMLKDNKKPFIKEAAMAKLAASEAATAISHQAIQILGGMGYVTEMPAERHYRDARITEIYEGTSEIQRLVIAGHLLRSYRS
Sequence of UniProt Q3SXY8 (Q3SXY8 whole entry, looked up): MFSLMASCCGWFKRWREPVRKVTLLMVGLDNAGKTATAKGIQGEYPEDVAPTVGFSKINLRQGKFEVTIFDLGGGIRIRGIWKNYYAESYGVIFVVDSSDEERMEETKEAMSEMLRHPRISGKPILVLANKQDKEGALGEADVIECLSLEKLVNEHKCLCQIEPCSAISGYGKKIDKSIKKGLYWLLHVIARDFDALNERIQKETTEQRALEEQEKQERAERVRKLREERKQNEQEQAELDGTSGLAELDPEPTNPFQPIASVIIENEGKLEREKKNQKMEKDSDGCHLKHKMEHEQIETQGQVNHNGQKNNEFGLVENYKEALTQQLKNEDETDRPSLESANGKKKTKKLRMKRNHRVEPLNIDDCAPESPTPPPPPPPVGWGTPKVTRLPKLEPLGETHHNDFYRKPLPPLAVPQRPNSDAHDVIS
Sequence of UniProt Q9UKV3 (Q9UKV3 whole entry, looked up): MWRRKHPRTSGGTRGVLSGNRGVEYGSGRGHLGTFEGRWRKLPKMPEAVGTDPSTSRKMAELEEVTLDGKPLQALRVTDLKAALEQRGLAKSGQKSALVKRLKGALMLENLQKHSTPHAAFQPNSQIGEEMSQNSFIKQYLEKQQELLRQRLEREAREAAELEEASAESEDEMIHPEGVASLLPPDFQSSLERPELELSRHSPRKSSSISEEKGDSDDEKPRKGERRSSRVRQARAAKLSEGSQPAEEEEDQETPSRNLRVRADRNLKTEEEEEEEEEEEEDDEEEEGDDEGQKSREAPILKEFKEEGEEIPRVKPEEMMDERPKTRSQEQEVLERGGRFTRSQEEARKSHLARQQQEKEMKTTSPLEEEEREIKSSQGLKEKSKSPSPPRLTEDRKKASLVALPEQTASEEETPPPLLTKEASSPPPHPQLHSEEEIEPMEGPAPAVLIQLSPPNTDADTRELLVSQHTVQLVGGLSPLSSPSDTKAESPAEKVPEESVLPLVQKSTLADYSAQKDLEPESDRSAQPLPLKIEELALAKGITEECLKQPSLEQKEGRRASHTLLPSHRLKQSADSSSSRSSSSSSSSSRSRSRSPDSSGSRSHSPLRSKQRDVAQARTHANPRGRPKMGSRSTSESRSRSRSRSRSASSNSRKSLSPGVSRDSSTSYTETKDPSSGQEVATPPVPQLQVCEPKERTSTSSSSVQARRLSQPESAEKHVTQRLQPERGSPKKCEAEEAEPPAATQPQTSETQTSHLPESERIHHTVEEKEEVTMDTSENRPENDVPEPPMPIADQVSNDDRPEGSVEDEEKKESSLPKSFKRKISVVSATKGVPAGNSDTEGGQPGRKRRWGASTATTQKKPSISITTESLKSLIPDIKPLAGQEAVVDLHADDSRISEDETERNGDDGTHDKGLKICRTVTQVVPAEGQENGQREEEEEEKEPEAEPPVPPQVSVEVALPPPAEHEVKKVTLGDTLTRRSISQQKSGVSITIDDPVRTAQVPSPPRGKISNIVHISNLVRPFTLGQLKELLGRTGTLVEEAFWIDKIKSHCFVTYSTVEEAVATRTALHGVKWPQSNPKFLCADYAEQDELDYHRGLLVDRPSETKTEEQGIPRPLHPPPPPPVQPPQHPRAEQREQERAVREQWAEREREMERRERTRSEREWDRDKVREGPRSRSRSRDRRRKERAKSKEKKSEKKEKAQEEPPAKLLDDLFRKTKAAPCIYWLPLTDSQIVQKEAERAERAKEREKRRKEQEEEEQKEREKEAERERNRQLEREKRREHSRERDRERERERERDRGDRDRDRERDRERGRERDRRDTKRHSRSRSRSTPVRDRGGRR
Sequence of UniProt P30837 (P30837 whole entry, looked up): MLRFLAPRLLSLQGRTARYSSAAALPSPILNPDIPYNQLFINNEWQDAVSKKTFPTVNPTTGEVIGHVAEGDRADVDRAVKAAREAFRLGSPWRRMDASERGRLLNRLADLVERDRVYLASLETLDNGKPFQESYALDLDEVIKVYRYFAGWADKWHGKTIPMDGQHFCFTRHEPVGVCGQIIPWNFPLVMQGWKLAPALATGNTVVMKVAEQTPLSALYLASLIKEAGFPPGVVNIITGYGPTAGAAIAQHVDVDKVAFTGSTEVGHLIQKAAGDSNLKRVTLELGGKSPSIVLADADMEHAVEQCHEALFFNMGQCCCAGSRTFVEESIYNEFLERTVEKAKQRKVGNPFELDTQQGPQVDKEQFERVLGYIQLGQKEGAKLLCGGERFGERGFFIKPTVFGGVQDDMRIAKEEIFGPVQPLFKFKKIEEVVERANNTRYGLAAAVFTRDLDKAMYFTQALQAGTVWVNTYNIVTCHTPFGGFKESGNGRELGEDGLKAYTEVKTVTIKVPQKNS
Sequence of UniProt Q96P48 (Q96P48 whole entry, looked up): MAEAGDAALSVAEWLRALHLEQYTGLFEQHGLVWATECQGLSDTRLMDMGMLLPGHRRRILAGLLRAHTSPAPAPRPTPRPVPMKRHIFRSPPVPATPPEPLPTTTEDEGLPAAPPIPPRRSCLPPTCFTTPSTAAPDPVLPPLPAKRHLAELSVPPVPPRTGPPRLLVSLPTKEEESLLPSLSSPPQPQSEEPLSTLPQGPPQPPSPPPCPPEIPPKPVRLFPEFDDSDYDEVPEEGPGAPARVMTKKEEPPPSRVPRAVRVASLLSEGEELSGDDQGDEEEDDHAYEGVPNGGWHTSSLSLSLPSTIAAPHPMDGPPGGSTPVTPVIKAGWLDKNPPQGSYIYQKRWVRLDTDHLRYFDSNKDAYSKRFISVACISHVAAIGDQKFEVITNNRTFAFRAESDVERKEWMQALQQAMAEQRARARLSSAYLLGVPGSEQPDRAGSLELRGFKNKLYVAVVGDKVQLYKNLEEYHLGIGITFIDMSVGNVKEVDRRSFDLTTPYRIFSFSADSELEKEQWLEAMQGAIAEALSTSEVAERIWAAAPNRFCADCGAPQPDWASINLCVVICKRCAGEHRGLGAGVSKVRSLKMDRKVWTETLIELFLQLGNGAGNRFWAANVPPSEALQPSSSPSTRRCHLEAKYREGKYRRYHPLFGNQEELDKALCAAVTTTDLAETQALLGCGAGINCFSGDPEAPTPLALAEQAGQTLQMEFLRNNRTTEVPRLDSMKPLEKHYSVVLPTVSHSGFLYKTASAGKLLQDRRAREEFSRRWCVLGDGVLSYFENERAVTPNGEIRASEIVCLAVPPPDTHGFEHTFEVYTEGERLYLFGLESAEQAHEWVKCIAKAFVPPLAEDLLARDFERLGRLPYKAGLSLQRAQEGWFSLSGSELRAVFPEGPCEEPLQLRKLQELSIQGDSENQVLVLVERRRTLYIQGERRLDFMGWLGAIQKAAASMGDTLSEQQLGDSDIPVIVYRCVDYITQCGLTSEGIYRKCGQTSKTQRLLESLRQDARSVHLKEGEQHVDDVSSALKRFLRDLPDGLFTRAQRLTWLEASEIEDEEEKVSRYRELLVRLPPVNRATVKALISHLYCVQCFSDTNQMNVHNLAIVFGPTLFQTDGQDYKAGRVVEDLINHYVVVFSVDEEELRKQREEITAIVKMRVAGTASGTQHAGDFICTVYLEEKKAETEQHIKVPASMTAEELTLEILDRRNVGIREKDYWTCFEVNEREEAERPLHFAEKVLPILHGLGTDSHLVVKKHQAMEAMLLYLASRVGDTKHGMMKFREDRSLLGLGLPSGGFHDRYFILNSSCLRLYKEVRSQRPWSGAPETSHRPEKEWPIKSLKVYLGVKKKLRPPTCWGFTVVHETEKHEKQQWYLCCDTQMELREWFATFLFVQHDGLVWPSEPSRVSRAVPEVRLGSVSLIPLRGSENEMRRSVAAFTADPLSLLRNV
Sequence of UniProt P00568 (P00568 whole entry, looked up): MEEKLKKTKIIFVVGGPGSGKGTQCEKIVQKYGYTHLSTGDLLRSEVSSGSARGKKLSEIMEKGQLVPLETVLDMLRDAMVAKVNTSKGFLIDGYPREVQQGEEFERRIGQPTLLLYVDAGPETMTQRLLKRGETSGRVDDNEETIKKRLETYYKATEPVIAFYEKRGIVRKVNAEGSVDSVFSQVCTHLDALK

| Target | log2 fold change [1] | log2 fold change [2] | log2 fold change [3] | log2 fold change [4] | log2 fold change [5] |
| --- | --- | --- | --- | --- | --- |
| ANKRD54 (UniProt Q6NXT1) | 0.011 | -0.04 | 0.038 | -0.042 | -0.024 |
| ACADM isoform 2 (UniProt P11310) | -0.071 | -0.035 | 0.043 | 0.017 | 0.013 |
| ALDH1B1 (UniProt P30837) | 0.143 | -0.021 | 0.006 | 0.049 | 0.019 |
| ACSL1 (UniProt P33121) | -0.136 | 0.004 | 0.014 | 0.063 | 0.021 |
| ASCC2 (UniProt Q9H1I8) | 0.181 | 0.063 | -0.027 | -0.019 | 0.076 |
| ACTG1 (UniProt I3L4N8) | -0.042 | -0.082 | -0.098 | -0.245 | 0.218 |
| ADK, A0A5F9ZH76 | -0.136 | 0.197 | – | – | – |
| ALDH2 (UniProt P05091) | 0.029 | -0.028 | -0.022 | -0.018 | 0.01 |
| ARHGEF2 (UniProt Q92974) | 0.023 | -0.007 | 0.034 | 0.008 | 0.05 |
| AKT2 (UniProt P31751) | 0.011 | 0.003 | 0.031 | 0.02 | 0.028 |
| ABCA3 (UniProt Q99758) | 0.112 | 0.038 | 0.006 | -0.01 | -0.005 |
| AKAP8 (UniProt O43823) | -0.02 | 0.073 | -0.016 | -0.009 | -0.014 |
| AKAP11 (UniProt Q9UKA4) | 0.025 | -0.008 | 0.059 | -0.041 | -0.012 |
| AKR1C3 (UniProt P42330) | 0.031 | 0.05 | 0.022 | -0.04 | 0.031 |
| ACOX1 isoform 2 (UniProt Q15067) | 0.035 | -0.002 | -0.026 | -0.018 | -0.037 |
| ABCF3 (UniProt Q9NUQ8) | 0.002 | -0.016 | 0.031 | 0.013 | 0.06 |
| ACAT1 (UniProt P24752) | -0.007 | 0.029 | -0.016 | 0.031 | 0.024 |
| ADAMTS5 (UniProt Q9UNA0) | 0.032 | 0.115 | 0 | -0.136 | -0.481 (active) |
| ARL13B (UniProt Q3SXY8) | 0.087 | 0.03 | 0.012 | 0.019 | 0.145 |
| ASPH (UniProt Q12797) | 0.006 | 0.028 | 0 | -0.045 | 0.026 |
| ALKBH4 (UniProt Q9NXW9) | 0.011 | 0.025 | 0.032 | 0.01 | -0.017 |
| ACAA1 (UniProt P09110) | -0.004 | 0.007 | -0.005 | 0.046 | -0.003 |
| AKT1 (UniProt P31749) | 0.011 | -0.028 | -0.028 | -0.009 | 0.013 |
| ADD1 isoform 4 (UniProt P35611) | 0.22 | 0.088 | 0.12 | -0.099 | -0.571 |
| ARGLU1 (UniProt Q9NWB6) | 0.049 | 0.009 | 0.036 | -0.026 | 0.074 |
| ANKRD40 (UniProt Q6AI12) | 0.133 | 0.072 | 0.536 | -0.156 | 0.053 |
| AK1 (UniProt P00568) | -0.032 | 0.024 | -0.009 | 0.012 | 0.2 |

| Target | log2 fold change [1] | log2 fold change [2] | log2 fold change [3] | log2 fold change [4] | log2 fold change [5] |
| --- | --- | --- | --- | --- | --- |
| ARHGEF1 (UniProt M0QZR4) | -0.046 | 0.006 | -0.017 | -0.017 | 0.004 |
| ANKRD27 (UniProt Q96NW4) | -0.025 | 0.022 | -0.011 | 0.042 | -0.002 |
| ADD1 isoform 3 (UniProt P35611) | 0.03 | 0.016 | -0.01 | -0.021 | 0.015 |
| APOB (UniProt P04114) | -0.009 | 0.039 | 0.023 | -0.168 | -0.109 |
| AHCYL1 (UniProt O43865) | -0.011 | -0.003 | -0.011 | 0.034 | 0.006 |
| ANKRD30B (UniProt Q9BXX2) | -0.098 | 0.112 | 0.042 | -0.125 | -0.407 |
| ARAP1 (UniProt Q96P48) | 0.022 | -0.008 | 0.048 | 0.013 | -0.015 |
| ANXA1 (UniProt P04083) | -0.011 | 0.005 | -0.01 | -0.019 | -0.005 |
| AKR1B1 (UniProt P15121) | 0.015 | 0.066 | 0.059 | -0.146 | -0.049 |
| AIFM2 (UniProt Q9BRQ8) | 0.668 (active) | 0.008 | 0.039 | -0.007 | -0.1 |
| AK2 (UniProt P54819) | 0.046 | -0.013 | 0.01 | 0.051 | -0.015 |
| ABCD3 (UniProt P28288) | 0.178 | -0.094 | 0.016 | 0.013 | 0.01 |
| ABL2 (UniProt P42684) | -0.026 | 0.016 | 0 | -0.14 | -0.105 |
| APAF1 (UniProt O14727) | -0.013 | 0.004 | 0.022 | 0.012 | 0.02 |
| ACIN1 isoform 5 (UniProt Q9UKV3) | -0.002 | 0.019 | 0.013 | -0.01 | 0.012 |
| ALDH1L2 (UniProt Q3SY69) | 0.015 | 0.041 | 0.052 | -0.009 | -0.023 |
| ABHD17A isoform 2 (UniProt Q96GS6) | -0.053 | -0.02 | 0.011 | -0.025 | -0.069 |
| AP1G2 (UniProt O75843) | 0.082 | -0.09 | 0.016 | 0.028 | -0.099 |
| ANXA5 (UniProt P08758) | 0.031 | 0.016 | 0.013 | 0.033 | 0.075 |
| ABCC5 (UniProt O15440) | 0.087 | -0.052 | -0.108 | -0.099 | 0.115 |
| AGTPBP1 (UniProt Q9UPW5) | 0.131 | -0.13 | 0.051 | -0.042 | 0.03 |
| ANXA13 isoform 2 (UniProt P27216) | 0.058 | -0.041 | -0.048 | 0.17 | 0.011 |
| ACACA isoform 4 (UniProt Q13085) | 0.001 | 0.027 | 0.019 | 0.027 | 0.085 |
| ACADS (UniProt P16219) | -0.015 | 0.069 | 0.054 | 0.013 | 0.003 |
| ALG13 (UniProt Q9NP73) | -0.015 | -0.018 | 0.09 | 0.037 | -0.087 |
| ADK (UniProt P55263) | 0.059 | -0.035 | 0.051 | -0.036 | -0.133 |
